In PubChem BioAssay (NCATS):
Records with an inconclusive call do not appear. A call without a number means that no potency is given here. Active and inactive are the calls of the source. Unless noted, calls follow the shape of the dose curve; as a rule, active = well fitted curve in the direction sought with a large enough effect; inconclusive = small, poorly fitted or top-dose-only effect, or another doubt; inactive = no such curve, though single readings can be large; an effect the other way counts as inactive or inconclusive.

Legend:
[1] = biological target: Transient receptor potential cation channel subfamily V member 1 (Homo sapiens) (UniProt Q8NER1); experiment: HTS Assay for Compounds that Act as Enhancers of the Vanilloid Receptor 1 (AID 488979)
Outline: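 TRPV1 cells loaded with Fluo-8 calcium dye; compound added and Ca2+ signal (ex 480/em 520 nm) followed 3 min, then capsaicin at EC20 added and read 2 more min to detect enhancement.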

[2] = biological target: Thyrotropin receptor (Homo sapiens) (UniProt P16473); experiment: qHTS Assay for Antagonists of the Thyroid Stimulating Hormone Receptor (AID 488980); also: series mostly up to about 58 µM
Outline: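 Inhibition of cAMP raised by EC80 TSH (4 nM final) was read by HTRF, with lysate cAMP competing against cAMP-d2 for cryptate antibody after 30 min at room temperature. The cells were transfected HEK293 held in phosphodiesterase inhibitor RO 20-1724 at 70 uM.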

[3] = biological target: D(1A) dopamine receptor (Homo sapiens) (UniProt P21728); experiment: HTS Assay for Allosteric Agonists of the Human D1 Dopamine Receptor: Primary Screen for Agonists (AID 488981)
Outline: (§1)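 Tetracycline-induced HEK293 Trex D1 cells with forced coupling to calcium, loaded with no-wash calcium dye; kinetic fluorescence read 180 s after compound addition for agonism, then a further 180 s after an EC20 dopamine challenge for potentiation.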

[4] = biological target: D(1A) dopamine receptor (Homo sapiens) (UniProt P21728); experiment: HTS Assay for Allosteric Agonists of the Human D1 Dopamine Receptor: Primary Screen for Potentiators (AID 488982)
Outline: as §1

[5] = biological target: D(1A) dopamine receptor (Homo sapiens) (UniProt P21728); experiment: HTS Assay for Allosteric Agonists of the Human D1 Dopamine Receptor: Primary Screen for Antagonists (AID 488983);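 also: calcium flux response to an EC80 dopamine challenge measured with no-wash dye; nearly all actives have a fitted effect of over 65% in size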; also: potency is read from the fitted curve at half-maximal effect
Outline: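 Screening of inducible HEK293 T-REx D1 cells: compound first, EC80 dopamine 180 s later, each phase read kinetically for calcium over 180 s.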

[6] = biological target: ATPase family AAA domain-containing protein 5 (Homo sapiens) (UniProt Q96QE3); experiment: Validation screen for small molecules that inhibit ELG1-dependent DNA repair in human embryonic kidney (HEK293T) cells expressing luciferase-tagged ELG1 (AID 493107);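 also: cells co-treated with the DNA-damaging agent 5-fluorouridine alongside compound; series mostly up to about 46 µM; inhibitors lower the ELG1-luciferase luminescence signal; nearly all actives have a fitted effect of over 70% in size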
Outline: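 Quantitative HTS in HEK293T cells carrying luciferase-tagged ELG1, stimulated with 5-fluorouridine alongside compound for 16 hr. Loss of luciferase signal marks inhibition of ELG1 response.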

[7] = biological target: Thyrotropin-releasing hormone receptor (Homo sapiens) (UniProt P34981); experiment: qHTS for Small Molecule Agonists and Allosteric Enhancers of Human TRH Receptor: Validation Screen for Agonists (AID 493127;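 active = calcium activation more than 3 SD above the typical response in the agonist read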;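 also: intracellular calcium rise by fluo-8 fluorescence before TRH EC20 addition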); settings: TRH receptor agonist cell assay; at 2 µM; stronger effect = higher value
Outline: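 Gq-coupled calcium mobilization in TRHR cells after compound addition, monitored kinetically with fluo-8 dye on an FDSS reader.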

[8] = Nrf2 qHTS screen for inhibitors: Validation (AID 493153; active = well fitted inhibition curve with a large enough effect in the main read-out, with a control signal flat, not every such curve was filed as active); settings: Potency: luciferase luminescence; viability change: measured here: cytotoxicity max response
Outline: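 Dose-response validation uses reporter A549 cells with firefly luciferase under an antioxidant response element. Compounds stay on cells 18-24 h at 37°C, and luminescence indicates Nrf2-driven transcription.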

[9] = qHTS for Inhibitors of Cell Surface uPA Generation: Validation Assay (AID 493164);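 also: RAW 264.7 macrophage cells exposed to compound for 18 h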
Outline: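 RAW 264.7, 4000 cells/well, o/n plating; cpd 7-pt 1:5 dilution 2.45 nM–38.3 uM final; 18 h, 37 C/5% CO2; ATP-Lite, 5 s luminescence exposure.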

[10] = biological target: Galactokinase (Homo sapiens) (UniProt P51570); experiment: qHTS Validation Assay for Inhibitors of Human Galactokinase (GALK) (AID 493189)
Outline: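 Inhibition was measured as remaining ATP, detected by luciferase luminescence after a 1 h room-temperature reaction. Final conditions: 5 nM GALK, 100 uM galactose, 35 uM ATP, pH 8.0 HEPES buffer.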

[11] = Validation screen for small molecules that induce DNA re-replication in SW480 colon adenocarcinoma cells (AID 504364)
Outline: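 Cells are treated 48 hr with test compound, stained 40 min with Hoechst at 37 C, and scanned for nuclear fluorescence; compounds inducing re-replication increase nuclei with elevated intensity.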

[12] = biological target: Peptidyl-prolyl cis-trans isomerase NIMA-interacting 1 (Homo sapiens) (UniProt Q13526); experiment: qHTS Validation Assay to Find Inhibitors of Pin1 (AID 504536; active = well fitted inhibition curve with a large enough effect in the polarisation, with a control signal flat, not every such curve was filed as active; the % refers to the polarisation)
Outline: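 Fluorescence polarization competition: compounds (titration) displace HiFluor-488-labeled Pin1-1b peptide from Pin1 (0.3 uM final) in pH 7.5 HEPES buffer with DTT, 10 min at room temperature; %Activity normalized to no-enzyme wells, curves fitted.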

[13] = biological target: Phosphoglycerate kinase, glycosomal (Trypanosoma brucei brucei) (UniProt P07378); experiment: qHTS Validation Assay to Find Inhibitors of Phosphoglycerate Kinase (AID 504547); also: potency is read from the fitted curve at half-maximal effect
Outline: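 PGK activity was coupled to GAPDH (100nM final), which generates the unstable substrate 1,3-bisphosphoglycerate in-well. Reactions ran 60 minutes at room temperature in 100mM TEA pH 7.6, 5mM MgCl2, 0.01% Tween-20, then Kinase-Glo Plus luminescence was read.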

[14] = biological target: phosphoglycerate mutase (Leishmania major) (UniProt Q4Q090); experiment: qHTS Validation Assay to Find Inhibitors of Phosphoglycerate Mutase (AID 504548); settings: Potency: inhibition qHTS; also: series mostly up to about 58 µM
Outline: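 Luminescent end-point read-out via Kinase-GloPlus after a 10-minute development. Reaction: 1.25nM Leishmania major PGAM with substrate and compound, 45 minutes at room temperature in TEA buffer (pH 7.6) with MgCl2 and Tween-20.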

[15] = biological target: Ubiquitin carboxyl-terminal hydrolase 1 (Homo sapiens) (UniProt O94782); experiment: Inhibitors of USP1/UAF1: Pilot qHTS (AID 504865); also: nearly all actives have a fitted effect of over 35% in size; also: potency is read from the fitted curve at half-maximal effect
Outline: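 Deubiquitinase activity followed as kinetic rhodamine fluorescence release from 150 nM Ub-Rho. 1 nM USP1/UAF1 with compound, after 15 min room-temperature preincubation, in HEPES pH 7.8 buffer containing TCEP, EDTA, BSA and Tween-20.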

[16] = qHTS for Inhibitors of ATXN expression: Validation of Cytotoxic Assay (AID 588349);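 also: cells exposed to compound for 72 hr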
Outline: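 HEK293, compound dose series, 72 hr / 37 degrees C; viability via CellTiter Glo (intracellular ATP).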

[17] = qHTS for Inhibitors of ATXN expression: Validation (AID 588378); also: series mostly up to about 57 µM; nearly all actives have a fitted effect of over 75% in size
Outline: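 Luciferase luminescence (Bright-Glo) from an ATXN2-FFLuc HEK293 line after 24 h compound exposure at 37 °C, preceded by a CellTiter-Fluor fluorescence viability read. Serial dilutions of a reference ATXN2 inhibitor and a luciferase inhibitor served as controls.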

[18] = Validation screen for small molecules that induce genotoxicity in human embryonic kidney (HEK293T) cells expressing luciferase-tagged ELG1 (AID 493106)
Outline: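 Reporter-gene quantitative HTS in HEK293T cells carrying luciferase-tagged ELG1, whose level climbs under genotoxic stress. Compound exposure lasts 16 hr at 37 °C before luciferase detection.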

Sequence of phosphoglycerate mutase (Leishmania major) (Q4Q090 1-553): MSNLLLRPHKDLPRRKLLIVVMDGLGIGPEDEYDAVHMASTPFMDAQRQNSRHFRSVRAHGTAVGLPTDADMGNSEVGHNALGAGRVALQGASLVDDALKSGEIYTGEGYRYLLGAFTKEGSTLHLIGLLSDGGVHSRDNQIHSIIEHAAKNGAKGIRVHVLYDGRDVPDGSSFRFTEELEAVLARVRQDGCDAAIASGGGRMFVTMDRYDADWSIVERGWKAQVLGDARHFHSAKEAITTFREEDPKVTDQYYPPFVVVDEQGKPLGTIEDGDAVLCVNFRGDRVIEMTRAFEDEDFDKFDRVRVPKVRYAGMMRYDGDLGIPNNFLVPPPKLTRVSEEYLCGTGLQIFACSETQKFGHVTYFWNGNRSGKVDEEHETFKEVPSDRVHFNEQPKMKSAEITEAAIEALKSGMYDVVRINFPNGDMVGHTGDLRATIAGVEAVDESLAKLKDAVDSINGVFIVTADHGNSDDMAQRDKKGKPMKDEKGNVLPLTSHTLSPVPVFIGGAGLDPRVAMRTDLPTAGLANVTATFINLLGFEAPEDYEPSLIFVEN
Sequence of Phosphoglycerate kinase, glycosomal (Trypanosoma brucei brucei) (P07378 whole entry, looked up): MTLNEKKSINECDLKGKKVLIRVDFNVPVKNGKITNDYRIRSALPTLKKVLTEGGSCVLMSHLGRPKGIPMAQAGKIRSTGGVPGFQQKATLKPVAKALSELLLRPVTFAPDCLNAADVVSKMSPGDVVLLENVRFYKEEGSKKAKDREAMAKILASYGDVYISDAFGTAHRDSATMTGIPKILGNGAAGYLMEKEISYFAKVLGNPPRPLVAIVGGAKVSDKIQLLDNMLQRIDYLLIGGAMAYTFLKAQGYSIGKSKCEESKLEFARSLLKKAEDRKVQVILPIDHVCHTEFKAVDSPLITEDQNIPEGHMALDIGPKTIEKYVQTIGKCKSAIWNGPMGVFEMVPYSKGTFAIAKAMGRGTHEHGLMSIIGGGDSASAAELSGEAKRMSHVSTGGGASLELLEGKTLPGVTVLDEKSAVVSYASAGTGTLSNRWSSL
Sequence of Peptidyl-prolyl cis-trans isomerase NIMA-interacting 1 (Homo sapiens) (Q13526 whole entry, looked up): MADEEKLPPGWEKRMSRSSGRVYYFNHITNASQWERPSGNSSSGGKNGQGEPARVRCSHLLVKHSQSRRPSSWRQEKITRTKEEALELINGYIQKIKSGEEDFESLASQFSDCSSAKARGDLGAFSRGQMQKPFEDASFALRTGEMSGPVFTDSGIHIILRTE
Sequence of D(1A) dopamine receptor (Homo sapiens) (P21728 whole entry, looked up): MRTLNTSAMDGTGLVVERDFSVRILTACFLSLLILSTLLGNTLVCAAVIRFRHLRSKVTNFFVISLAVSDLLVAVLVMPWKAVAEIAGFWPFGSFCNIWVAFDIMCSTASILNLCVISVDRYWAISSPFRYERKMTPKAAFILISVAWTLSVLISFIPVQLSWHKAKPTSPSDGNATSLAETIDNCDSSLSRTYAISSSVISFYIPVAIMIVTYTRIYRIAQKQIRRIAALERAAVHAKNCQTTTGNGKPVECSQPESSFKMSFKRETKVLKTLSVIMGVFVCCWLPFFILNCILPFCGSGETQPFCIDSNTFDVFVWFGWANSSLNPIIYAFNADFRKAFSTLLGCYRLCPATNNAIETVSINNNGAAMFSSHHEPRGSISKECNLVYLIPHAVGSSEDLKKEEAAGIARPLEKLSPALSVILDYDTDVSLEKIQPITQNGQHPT
Sequence of Thyrotropin receptor (Homo sapiens) (P16473 whole entry, looked up): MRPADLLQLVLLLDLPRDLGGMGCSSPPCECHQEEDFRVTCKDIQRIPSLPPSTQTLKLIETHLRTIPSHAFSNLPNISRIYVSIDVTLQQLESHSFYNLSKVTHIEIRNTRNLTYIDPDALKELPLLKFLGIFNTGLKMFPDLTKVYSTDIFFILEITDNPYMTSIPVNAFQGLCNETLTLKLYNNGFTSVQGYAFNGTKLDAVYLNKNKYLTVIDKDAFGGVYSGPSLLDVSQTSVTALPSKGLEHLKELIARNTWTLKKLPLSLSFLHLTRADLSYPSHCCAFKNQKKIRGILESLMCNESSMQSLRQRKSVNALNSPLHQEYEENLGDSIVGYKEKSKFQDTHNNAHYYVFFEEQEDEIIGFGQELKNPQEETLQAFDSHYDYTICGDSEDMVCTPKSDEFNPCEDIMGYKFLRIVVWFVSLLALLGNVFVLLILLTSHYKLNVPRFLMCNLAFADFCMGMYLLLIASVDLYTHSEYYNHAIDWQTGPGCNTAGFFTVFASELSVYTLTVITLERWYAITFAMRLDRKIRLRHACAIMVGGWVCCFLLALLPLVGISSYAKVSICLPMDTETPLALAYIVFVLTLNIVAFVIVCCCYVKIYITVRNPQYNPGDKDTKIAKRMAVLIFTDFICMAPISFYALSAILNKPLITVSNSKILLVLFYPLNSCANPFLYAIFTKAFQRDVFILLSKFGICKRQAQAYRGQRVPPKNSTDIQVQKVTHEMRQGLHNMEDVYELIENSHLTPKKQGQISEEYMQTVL
Sequence of Transient receptor potential cation channel subfamily V member 1 (Homo sapiens) (Q8NER1 whole entry, looked up): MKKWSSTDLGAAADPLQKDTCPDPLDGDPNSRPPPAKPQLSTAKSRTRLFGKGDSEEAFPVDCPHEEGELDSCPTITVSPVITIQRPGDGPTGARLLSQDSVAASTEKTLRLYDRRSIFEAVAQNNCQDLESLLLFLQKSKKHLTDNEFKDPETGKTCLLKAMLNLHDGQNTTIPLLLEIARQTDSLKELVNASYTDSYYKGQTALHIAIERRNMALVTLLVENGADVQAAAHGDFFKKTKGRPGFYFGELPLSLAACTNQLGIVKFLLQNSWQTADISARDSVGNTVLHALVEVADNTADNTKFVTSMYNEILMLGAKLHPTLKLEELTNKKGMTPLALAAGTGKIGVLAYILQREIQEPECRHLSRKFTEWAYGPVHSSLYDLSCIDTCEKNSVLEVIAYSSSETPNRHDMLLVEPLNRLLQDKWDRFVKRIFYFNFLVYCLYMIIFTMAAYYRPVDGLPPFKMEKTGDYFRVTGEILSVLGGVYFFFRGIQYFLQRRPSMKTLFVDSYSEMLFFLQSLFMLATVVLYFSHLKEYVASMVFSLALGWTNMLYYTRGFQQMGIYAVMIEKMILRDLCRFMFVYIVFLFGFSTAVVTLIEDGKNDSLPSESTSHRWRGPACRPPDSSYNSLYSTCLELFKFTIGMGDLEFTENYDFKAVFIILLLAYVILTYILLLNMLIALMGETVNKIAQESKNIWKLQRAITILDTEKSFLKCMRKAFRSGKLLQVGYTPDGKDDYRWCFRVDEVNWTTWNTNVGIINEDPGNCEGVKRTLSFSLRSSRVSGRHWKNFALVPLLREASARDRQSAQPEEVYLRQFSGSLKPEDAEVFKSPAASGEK
Sequence of Ubiquitin carboxyl-terminal hydrolase 1 (Homo sapiens) (O94782 whole entry, looked up): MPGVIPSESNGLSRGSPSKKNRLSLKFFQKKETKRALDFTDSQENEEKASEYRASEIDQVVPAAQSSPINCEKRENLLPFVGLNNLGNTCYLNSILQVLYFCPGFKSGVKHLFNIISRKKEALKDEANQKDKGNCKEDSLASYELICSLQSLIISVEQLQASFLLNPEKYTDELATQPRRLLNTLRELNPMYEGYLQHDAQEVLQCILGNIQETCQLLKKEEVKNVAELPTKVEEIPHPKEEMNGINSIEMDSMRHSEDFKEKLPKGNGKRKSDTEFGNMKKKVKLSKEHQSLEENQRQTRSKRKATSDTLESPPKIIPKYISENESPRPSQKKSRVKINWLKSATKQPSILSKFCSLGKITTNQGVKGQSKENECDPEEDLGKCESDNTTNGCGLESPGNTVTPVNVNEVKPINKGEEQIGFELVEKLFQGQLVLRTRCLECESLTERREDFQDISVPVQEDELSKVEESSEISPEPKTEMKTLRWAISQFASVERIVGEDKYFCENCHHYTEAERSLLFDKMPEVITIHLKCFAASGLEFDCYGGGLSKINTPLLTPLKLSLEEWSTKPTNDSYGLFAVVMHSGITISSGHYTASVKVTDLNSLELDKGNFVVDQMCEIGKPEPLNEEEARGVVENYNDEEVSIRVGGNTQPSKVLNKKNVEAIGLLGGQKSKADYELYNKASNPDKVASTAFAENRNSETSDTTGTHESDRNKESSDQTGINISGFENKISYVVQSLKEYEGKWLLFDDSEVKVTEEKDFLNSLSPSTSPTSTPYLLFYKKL
Sequence of Galactokinase (Homo sapiens) (P51570 whole entry, looked up): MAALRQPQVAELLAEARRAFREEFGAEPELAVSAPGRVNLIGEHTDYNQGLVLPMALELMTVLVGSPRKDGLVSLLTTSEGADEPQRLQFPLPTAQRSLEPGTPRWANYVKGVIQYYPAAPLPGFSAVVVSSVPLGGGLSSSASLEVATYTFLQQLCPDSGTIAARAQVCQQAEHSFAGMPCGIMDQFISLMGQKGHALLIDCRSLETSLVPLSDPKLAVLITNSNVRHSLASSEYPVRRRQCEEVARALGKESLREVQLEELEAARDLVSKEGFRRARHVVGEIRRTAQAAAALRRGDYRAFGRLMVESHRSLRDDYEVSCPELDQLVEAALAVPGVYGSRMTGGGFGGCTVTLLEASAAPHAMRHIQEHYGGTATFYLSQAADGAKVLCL
Sequence of Thyrotropin-releasing hormone receptor (Homo sapiens) (P34981 whole entry, looked up): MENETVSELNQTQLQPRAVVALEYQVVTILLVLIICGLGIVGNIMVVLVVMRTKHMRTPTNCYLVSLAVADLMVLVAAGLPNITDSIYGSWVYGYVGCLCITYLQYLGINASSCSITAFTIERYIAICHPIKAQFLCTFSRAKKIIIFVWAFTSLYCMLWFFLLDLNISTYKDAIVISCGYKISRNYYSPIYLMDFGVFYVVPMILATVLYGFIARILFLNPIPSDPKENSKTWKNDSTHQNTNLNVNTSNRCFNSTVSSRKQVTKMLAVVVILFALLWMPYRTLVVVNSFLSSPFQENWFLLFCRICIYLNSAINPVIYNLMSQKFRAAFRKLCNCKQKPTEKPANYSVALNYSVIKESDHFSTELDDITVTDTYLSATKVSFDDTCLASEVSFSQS

CC(C)NCC(O)COc1ccc(CC(N)=O)cc1 (stereo not given)
outcome [1]: inactive
outcome [2]: inactive
Potency [3]: inactive
Potency [4]: inactive
Potency [5]: inactive
Potency [6]: inactive
activation [7]: 0.875% (inactive)
Potency [8]: inactive
viability change [8]: 0.809%
outcome [9]: inactive
Potency [10]: inactive
Potency [11]: inactive
Potency [12]: inactive
Potency [13]: inactive
Potency [14]: inactive
Potency [15]: inactive
Potency [16]: inactive
Potency [17]: inactive

C[N+](C)(C)CC=O
outcome [1]: inactive
outcome [2]: inactive
Potency [3]: inactive
Potency [4]: inactive
Potency [5]: inactive
Potency [6]: inactive
activation [7]: 1.56% (inactive)
Potency [8]: inactive
viability change [8]: 2.93%
outcome [9]: inactive
Potency [10]: inactive
Potency [11]: inactive
Potency [12]: inactive
Potency [13]: inactive
Potency [14]: inactive
Potency [15]: inactive
Potency [16]: inactive
Potency [17]: inactive

CC(=O)NCCc1c[nH]c2ccc(O)cc12
outcome [1]: inactive
outcome [2]: inactive
Potency [3]: inactive
Potency [4]: inactive
Potency [5]: inactive
Potency [6]: inactive
activation [7]: 1.31% (inactive)
Potency [8]: inactive
viability change [8]: -0.372%
outcome [9]: inactive
Potency [10]: inactive
Potency [11]: inactive
Potency [12]: inactive
Potency [13]: inactive
Potency [15]: inactive
Potency [16]: inactive
Potency [17]: inactive

O=c1cc(O)cc(/C=C/c2ccc(O)c(O)c2)o1
outcome [1]: inactive
outcome [2]: inactive
Potency [3]: inactive
Potency [4]: inactive
Potency [18]: inactive
Potency [6]: inactive
activation [7]: -0.438% (inactive)
Potency [8]: inactive
viability change [8]: -8.55%
outcome [9]: inactive
Potency [10]: inactive
Potency [11]: inactive
Potency [13]: 1690 nM (active)
Potency [16]: inactive
Potency [17]: inactive

O=C1C2C=CC=CC2=NC(=S)N1CCN1CCC(=C(c2ccc(F)cc2)c2ccc(F)cc2)CC1 (stereo not given)
outcome [1]: inactive
outcome [2]: inactive
Potency [3]: inactive
Potency [4]: inactive
Potency [18]: inactive
Potency [6]: inactive
activation [7]: -4.38% (inactive)
Potency [8]: inactive
viability change [8]: 6.28%
outcome [9]: inactive
Potency [11]: inactive
Potency [12]: inactive
Potency [13]: inactive
Potency [14]: inactive
Potency [16]: inactive
Potency [17]: inactive

COc1cccc(OC)c1OCCNCC1CSc2ccccc2O1 (stereo not given)
outcome [1]: inactive
outcome [2]: inactive
Potency [3]: inactive
Potency [4]: inactive
Potency [5]: 1260 nM (active)
Potency [6]: inactive
activation [7]: -3.81% (inactive)
Potency [8]: inactive
viability change [8]: -8.63%
outcome [9]: inactive
Potency [10]: inactive
Potency [12]: inactive
Potency [13]: inactive
Potency [14]: inactive

CCCCCCCCCCCCCCC[C@H](O)[C@H](N)CO
outcome [1]: inactive
outcome [2]: inactive
Potency [3]: inactive
Potency [4]: inactive
Potency [5]: inactive
Potency [6]: inactive
activation [7]: 1.44% (inactive)
Potency [8]: inactive
viability change [8]: 2.23%
Potency [10]: inactive
Potency [11]: inactive
Potency [12]: inactive
Potency [13]: inactive
Potency [14]: inactive
Potency [15]: 79400 nM (active)
Potency [16]: inactive
Potency [17]: inactive
